# Test results: the supplement of paper PMC11482750
# ± gives the standard deviation of the averaged measurements.
# Compound: CCCCCC(C)=O [2-heptanone]
# Experiment: control-subtracted net OSN firing rate; higher = stronger neuronal activation
# Details: odorant dilution (vol/vol): 1/100
# Protocol: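 Single sensillum recordings from olfactory sensory neurons. The neurons sit in the maxillary palp or antennal sensilla of D. melanogaster (wild type, mutants, or at1 empty-neuron lines expressing Or42a homologs or the A181D S307P mutant) and of four Scaptomyza species. Each odorant was given as a 1 s pulse from 20 µl loaded on filter paper at 1:100 vol/vol, diluted in mineral oil (γ-hexalactone in DMSO). Spikes were counted in a 0.5 s window starting 0.2 s after onset, background was subtracted, the count was doubled, and the mean solvent-control response was subtracted.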
row,Target,control-subtracted net OSN firing rate
1,S. flava pb2b-like,-1 ± 14 spikes/s
2,S. flava pb2a-like,7.33 ± 3.7 spikes/s
3,S. pallida pb2b-like,26.3 ± 7.8 spikes/s
4,Canton-S (D. melanogaster) pb3b,16.3 ± 24 spikes/s
5,S. hsui pb1a-like,136 ± 22 spikes/s
6,Canton-S (D. melanogaster) pb3a,5.67 ± 5.5 spikes/s
7,Canton-S (D. melanogaster) pb1a,161 ± 48 spikes/s
8,S. pallida pb2a-like,7.67 ± 6.6 spikes/s
9,S. montana pb1b-like,-12.3 ± 22 spikes/s
10,S. montana pb3b-like,-2 ± 6.5 spikes/s
11,S. pallida pb3b-like,-7.67 ± 13 spikes/s
12,S. montana pb1a-like,64.7 ± 19 spikes/s
13,S. montana pb2b-like,8 ± 10 spikes/s
14,S. flava pb3b-like,-8.67 ± 26 spikes/s
15,S. pallida pb1b-like,-9 ± 13 spikes/s
16,S. montana pb3a-like,97.3 ± 25 spikes/s
17,S. hsui pb3a-like,148 ± 31 spikes/s
18,S. hsui pb1b-like,-8.33 ± 8 spikes/s
19,Canton-S (D. melanogaster) pb2b,0.286 ± 11 spikes/s
20,S. hsui pb2a-like,8.67 ± 6.3 spikes/s
21,S. pallida pb3a-like,115 ± 19 spikes/s
22,S. flava pb1a-like,104 ± 19 spikes/s
23,S. montana pb2a-like,7 ± 13 spikes/s
24,Canton-S (D. melanogaster) pb1b,-10 ± 9.1 spikes/s
25,S. flava pb1b-like,-22 ± 27 spikes/s
26,S. pallida pb1a-like,95.7 ± 29 spikes/s
27,S. hsui pb2b-like,8.67 ± 16 spikes/s
28,Canton-S (D. melanogaster) pb2a,3.71 ± 7.3 spikes/s
29,S. flava pb3a-like,133 ± 40 spikes/s
30,S. hsui pb3b-like,-6.67 ± 5.9 spikes/s
